Pf growth 96h – P. falciparum growth inhibition at 96 hours; P. falciparum luciferase reporter growth, 96 h; Potency, µM (titrated, usually from 28.7 µM), for inactives: at the highest dose activity change, negative = inhibition, actives largely listed as inhibitors; 6.9% of 320,000 active; further: potency means the concentration at half of the fitted maximal effect; on the % scale 0 is the no-effect control and ±100 the full control effect
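Plates of compound plus infected erythrocytes (2% hematocrit, 0.05% parasitemia final) incubate 96 hours, 37 C, 5% CO2. Detection reagent added; reduced luminescence from the parasites' luciferase reporter flags inhibition.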
Sm TGR inh – S. mansoni TGR enzyme inhibition; purified TGR, DTNB reduction, TNB absorbance 405 nm; Potency, µM (titrated, usually from 114 µM), without a hit: top-dose activity change, negative = inhibition, hits mostly inhibitors; Q962Y6; 3% of 360,000 active; further: potency means the concentration at half of the fitted maximal effect; on the % scale 0 is the no-effect control and ±100 the full control effect; nearly all actives have a fitted effect of over 60% in size
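TGR 20 nM + NADPH 100 uM (dispensed conc.), cpd preinc 15 min RT; start with NADPH (500 uM addition) then DTNB (15 mM addition). Kinetic TNB absorbance, 405 nm filter. Four-parameter Hill fit across titration.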
AMA1 RON2 block – inhibitors of Plasmodium falciparum AMA1-RON2 interaction | 0.2% of 360,000 active | AlphaScreen AMA1-biotinylated RON2 peptide binding | Potency, µM (doses to about 58.2 µM), inactives show top-dose activity change, negative = inhibition, hits mostly inhibitors | AID 720542;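 further: potency means the concentration at half of the fitted maximal effect; 0% = vehicle wells and -100% = peptide control; nearly all actives have a fitted effect of over 45% in size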
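AMA1 (3D7) with his tag at 25 nM final met compounds first, then biotinylated RON2 peptide at 25 nM; detection used donor plus acceptor beads, 10 µg/mL apiece, read by AlphaScreen after 30 min at room temperature.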
NS1 inh – influenza NS1 inhibition; Potency, µM (highest dose often 46.1 µM), without a hit: at the highest dose activity, positive = more growth; 0.4% of 270,000 active; calls by dose curve; further: potency means the concentration at half of the fitted maximal effect; actives are rising curves; nearly all actives have a fitted effect of over 50% in size
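OD600 was taken as the measure of yeast growth restored by compound in an NS1-expressing S. cerevisiae strain. Cells had been washed out of glucose medium and diluted 1:100 into galactose -URA medium, pH 6.0.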
Pf growth 48h – inhibits P. falciparum growth in the first generation, 48 h | 5.9% of 310,000 active | P. falciparum luciferase growth in erythrocytes, 48 h | Potency, µM (titrated, usually from 28.7 µM), for inactives: at the top dose activity change, negative = inhibition, hits mostly inhibitors; further: potency means the concentration at half of the fitted maximal effect; on the % scale 0 is the no-effect control and ±100 the full control effect
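Compounds are pin-transferred into medium, infected erythrocytes (2% hematocrit, 0.1% parasitemia final) are added, and plates sit one parasite generation at 37 C in 5% CO2. Detection reagent is then added and luminescence measured.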
Flu NS1 inh – validation of influenza NS1 protein function inhibitors; shares compounds with NS1 inh; influenza NS1 function cell assay, 15-point titration; activity change, negative = inhibition, % at 32.9 µM; 1,400 tested, under 10 active; AID 492980; calls by dose curve; further: 0% is about no effect
Flu PR8 replic – influenza virus titer reduction, NS1 project. shares compounds with NS1 inh. MDCK infected influenza A/PR/8/34, virus titer TCID50; hits give low values. virus titer (log TCID50), log10 TCID50 at 5 µM. 30% of 95 active. AID 504647; call rule not given here
An asterisk follows results filed as active; ? = inconclusive; nt = no result shown; ! = not active in a repeat. Most compounds without a hit are left out; they make up all but 11% or so of the library. Unless noted, the call rests on the fitted dose curve; in most records, active means well fitted curve in the direction sought with a large enough effect; inconclusive means small, poorly fitted or top-dose-only effect, or another doubt; inactive means no such curve, though single readings can be large; an effect the other way counts as inactive or inconclusive.

SMILES	Pf growth 96h	Sm TGR inh	AMA1 RON2 block	NS1 inh	Pf growth 48h	Flu NS1 inh	others
COc1ccc(S(=O)(=O)NNS(=O)(=O)c2ccc(OC)c(OC)c2)cc1OC	nt	nt	-7%	nt	nt	nt
CCOc1ccccc1NC(=O)Cn1c(=O)n(Cc2nc(C)no2)c(=O)c2ccccc21	nt	0%	nt	nt	nt	nt
CN(Cc1c[nH]c2ccccc12)C1CCCCC1	1%	1%	2%	0%	-16%	nt
COc1ccc(-n2c(Cc3cccn3C)nnc2SCC(=O)Nc2ccc(Cl)cc2)cc1	15%	50µM*	3%	10µM*	12µM*	-4	Flu PR8 replic=8
c1ccc(-n2c(SCC3CCCCO3)nnc2-c2cccs2)cc1 (stereo not given)	-3%	-26%	-12%	?	-14%	?
CCOC(CCNC(=O)c1cn(CCOC)c(=O)c2c1c1ccccc1n2C)OCC	?	-10%	-9%	-1%	-12%	nt
COc1ccc(-c2nc(CS(=O)CC(=O)NC3CCCCCC3)c(C)o2)cc1 (stereo not given)	14%	40µM*	-11%	21%	4%	nt
O=C(CCC1CCCC1)Nc1cccc(Cc2ccncc2)c1	7%	nt	2%	-4%	-30%	nt
Cc1ccsc1/C=N/NC(=O)CNC(=O)c1cccc([N+](=O)[O-])c1C	-1%	5%	-8%	9%	0%	nt
O=C1c2[nH]nc(-c3ccccc3O)c2C(c2ccc(Cl)cc2)N1Cc1ccco1 (stereo not given)	nt	10%	nt	nt	nt	nt
CCN(CC)CCN1C(=O)C(O)=C(C(=O)c2ccc(C)o2)C1c1ccccn1 (stereo not given)	nt	nt	14%	-4%	nt	nt
O=C1CNC(=S)N1CCc1ccc(O)c(O)c1	-27%	1.8µM*	7%	?	?	29
OCCC1CN(Cc2cccc(F)c2F)CCN1CCc1ccccc1 (stereo not given)	-12%	-23%	-4%	-11%	8%	nt
COc1cc(/C=N\Nc2nc3ccccc3[nH]2)cc(OC)c1OC	?	6%	0%	2.8µM*	0.17µM*	-9
Cn1c(SCCOc2ccccc2Cl)nnc1-c1cccs1	?	-1%	-8%	?	-21%	?
O=C(Nc1ccc2c(c1)OCO2)c1noc2c1CCCC2	48%	-4%	-7%	-14%	202%	nt
CCOc1ccc(C(=O)c2cn(CC(=O)Nc3cc(OC)cc(OC)c3)c3ccc(F)cc3c2=O)cc1	nt	1%	nt	nt	nt	nt
O=C(O)c1ccc2cccc(O)c2n1	0%	-9%	87%	5%	0%	nt
O=S(=O)(NC1c2cccc3cccc(c23)C1N1CCNCC1)c1ccccc1 (stereo not given)	3%	?	-13%	?	?	nt
CCc1ccccc1NC(=O)CNCC(=O)Nc1ccccc1CC	-2%	-6%	17%	2%	nt	nt
COc1ccc(CCNS(=O)(=O)c2ccc([N+](=O)[O-])cc2)cc1OC	?	-5%	-9%	11%	12%	nt
Cc1ccccc1NC(=O)c1ccc(F)c(S(=O)(=O)NC2CCCC2)c1	nt	-1%	nt	nt	nt	nt
COc1cc(/C=N/n2c(-c3ccc4c(c3)NC(=O)CO4)csc2=Nc2cccc(C)c2)ccc1O	4.7µM*	-12%	2%	11µM*	?	28	Flu PR8 replic=8.3
Cc1n[nH]c(C)c1CCc1nc2c3ccccc3nc(SCC(N)=O)n2n1	?	1%	5%	3.2µM*	49%	-7
COc1ccc(Nc2nnc(-c3ccc(C)c(S(=O)(=O)N4CCN(C)CC4)c3)c3ccccc23)cc1	nt	6%	nt	nt	nt	nt
SMILES	Pf growth 96h	Sm TGR inh	AMA1 RON2 block	NS1 inh	Pf growth 48h	Flu NS1 inh	others
Cc1nn(-c2nc(-c3ccc(F)cc3)cc(C(F)(F)F)n2)c(C)c1Br	nt	16%	nt	nt	nt	nt
O=C1CN(C(=O)COc2ccc(Cl)cc2Cl)c2ccccc2N1	40%	1%	13%	3%	?	nt
CC1(c2nnc(Cc3ccccc3)o2)CC(c2cccnc2)=NO1 (stereo not given)	nt	nt	7%	nt	nt	nt
COc1ccc(N2C(N)=C(C#N)C(c3cccnc3)C3=C2CC(C)(C)CC3=O)cc1 (stereo not given)	-17%	10µM*	30%	?	?	-14
CCCCOc1ncnc2c1[nH]c1ccccc12	0%	3%	-17%	-98%	?	nt
O=C(COC(=O)c1cccc(Br)c1)NCCNC(=O)COC(=O)c1cccc(Br)c1	0.41µM*	-6%	0%	-5%	0.47µM*	nt
O=C(NC1CC1)c1ccc(CS(=O)(=O)c2c(Cl)cccc2Cl)o1	26%	?	4%	4.5µM*	nt	6
Cc1cc(C)c(NC(=O)CNC(=O)CSc2nnc(N)s2)c(C)c1	17%	-3%	17%	nt	-23%	nt
CC1C/C(=N\NC(=S)NCc2ccccc2)CC(C)(C)C1 (stereo not given)	4.1µM*	-1%	20%	?	nt	?
CON(C)c1nc(Oc2ccc(=O)[nH]n2)nc(N(C)C)n1	nt	8%	-19%	?	9%	26
CCCOc1ccc(C(=O)Nc2cc(-c3nn4c(C)nnc4s3)ccc2C)cc1	-61%	-1%	9%	4.5µM*	nt	5
O=C(N/N=C/c1ccc2c(c1)OCO2)c1cc(-c2ccc(F)cc2)nc2ccccc12	?	1%	-5%	?	20%	-1
CS(=O)(=O)N(CC(=O)Nc1ccccc1Sc1ccccc1)C1CCCCC1	-7%	4%	-27%	?	nt	-1
COc1cc(NC(=O)CSc2nc3ccccc3n2-c2ccccc2)c(C)cc1[N+](=O)[O-]	?	2%	-23%	22µM*	12µM*	-4	Flu PR8 replic=7.7
CCCNC(=O)CSc1nc2nc(C)c(Cc3ccccc3Cl)c(C)n2n1	nt	6%	nt	nt	nt	nt
COc1ccc(-c2c(C)nc(N)nc2-c2ccc(OCc3ccc(C)cc3)cc2O)cc1OC	?	-1%	5%	3.2µM*	?	2
O=C(CCc1ccc(O)cc1)c1c(O)cc(O)cc1O	?	10%	10%	13µM*!	?	0
COc1ccc(Cl)cc1-n1nnc(-c2nc(-c3ccccc3)no2)c1C	nt	12%	nt	nt	nt	nt
CC(/C=N/NC(=O)c1ccncc1)=C\c1ccccc1	33%	-3%	6%	-11%	?	nt
CCN(CC)S(=O)(=O)c1ccc(N2CCOCC2)c(NC(=O)c2cccc3ccccc23)c1	?	8%	4%	?	?	nt
COc1ccc(OC)c(N(CC(=O)NCCSCc2ccco2)S(=O)(=O)c2ccc(OC)c(OC)c2)c1	59%	-25%	-6%	-16%	42%	nt
